Several values for one entry are separate records, joined by “and”; a condition that tells them apart may be missing. Equal values may be shown once. The campaign covered roughly 5,500 compounds. About 2,000 (36%) were called active. Not shown: some 18% with an inconclusive outcome. Cut-off read from the data, not from the text of the source: active = normalized growth mostly below about 0.91 (no sharp cut-off); inconclusive = no clear call, values can overlap the other calls; inactive = mostly above about 0.92. The list shows a part of the results.
Test: chemical genetic growth profiling, strain panel (AID 1159580);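 note: tested at 20 µM; growth read once vehicle control cultures reached saturation at 30 °C; 1 = growth at the plate median or of vehicle wells; lower values mean less growth of the strain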
Settings: S. cerevisiae deletion strains, growth OD

Measured: normalized growth

CCN(CC)CCNC(=O)c1cc(S(C)(=O)=O)ccc1OC
inactive: locus YAL013W, strain DEP1, active compounds read low 1 | locus YAL021C, strain ccr4, active compounds read low 0.979 | locus YAL026C, strain drs2, active compounds read low 0.976 | locus YAL030W, strain snc1, active compounds read low 0.955 | locus YAL040C, strain CLN3, active compounds read low 1.05 | locus YBL061C, strain skt5, active compounds read low 0.967 | locus YBR009C, strain hhf1, active compounds read low 0.989 | locus YBR021W, strain FUR4, active compounds read low 1.02 | locus YBR023C, strain chs3, active compounds read low 0.968 | locus YBR171W, strain sec66, active compounds read low 0.955 | locus YBR229C, strain ROT2, active compounds read low 1.01 | locus YBR231C, strain swc5, active compounds read low 0.974 | locus YBR279W, strain paf1, active compounds read low 0.969 | locus YCL011C, strain gbp2, active compounds read low 0.945 | locus YCL016C, strain dcc1, active compounds read low 0.971 | locus YCL029C, strain bik1, active compounds read low 1.01 | locus YCL061C, strain MRC1 (second series), active compounds read low 0.991 | locus YCL061C, strain MRC1, active compounds read low 0.982 | locus YCL069W, strain vba3, active compounds read low 0.984 | locus YCR088W, strain abp1, active compounds read low 0.967 | locus YDL005C, strain med2, active compounds read low 0.972 | locus YDL035C, strain GPR1, active compounds read low 1.02 | locus YDL040C, strain nat1, active compounds read low 0.976 | locus YDL074C, strain BRE1, active compounds read low 1 | locus YDL101C, strain DUN1, active compounds read low 1.01 | locus YDL134C, strain PPH21, active compounds read low 1.02 | locus YDL185W, strain tfp1, active compounds read low 1.01 | locus YDL192W, strain arf1, active compounds read low 1.01 | locus YDR001C, strain nth1, active compounds read low 0.953 | locus YDR069C, strain doa4, active compounds read low 0.974 | locus YDR101C, strain arx1, active compounds read low 0.991 | locus YDR137W, strain rgp1, active compounds read low 0.959 | locus YDR150W, strain NUM1, active compounds read low 1.01 and 0.998 | locus YDR159W, strain sac3, active compounds read low 0.978 | locus YDR162C, strain NBP2, active compounds read low 1.02 | locus YDR195W, strain ref2 0.965 | locus YDR297W, strain sur2, active compounds read low 0.967 | locus YDR318W, strain mcm21, active compounds read low 1.02 | locus YDR334W, strain swr1, active compounds read low 0.937 | locus YDR335W, strain msn5, active compounds read low 0.966 | locus YDR363W, strain ESC2, active compounds read low 0.973 | locus YDR388W, active compounds read low 1.02 | locus YDR392W, strain spt3, active compounds read low 0.902 | locus YDR502C, strain sam2, active compounds read low 1.01 | locus YEL003W, strain gim4, active compounds read low 0.979 | locus YEL037C, strain rad23, active compounds read low 0.971 | locus YEL061C, strain CIN8 (second series), active compounds read low 0.964 | locus YEL061C, strain CIN8, active compounds read low 1.01 | locus YER002W, strain NOP16, active compounds read low 1.01 | locus YER015W, strain faa2, active compounds read low 0.976 | locus YER016W, strain bim1, active compounds read low 0.988 | locus YER110C, active compounds read low 1.01 | locus YER111C, strain swi4, active compounds read low 0.966 | locus YER155C, strain BEM2 (second series), active compounds read low 0.978 | locus YER155C, strain BEM2, active compounds read low 1.01 | locus YER167W, strain BCK2, active compounds read low 1.02 | locus YFR010W, strain ubp6, active compounds read low 0.953 | locus YGL078C, strain dbp3, active compounds read low 1.01 | locus YGL086W, strain mad1, active compounds read low 1 | locus YGL167C, strain pmr1, active compounds read low 0.97 | locus YGL173C, strain kem1, active compounds read low 0.965 | locus YGL227W, strain vid30, active compounds read low 0.97 | locus YGL240W, strain doc1, active compounds read low 0.972 | locus YGL248W, strain PDE1, active compounds read low 1 | locus YGL253W, strain hxk2, active compounds read low 0.987 | locus YGR078C, strain PAC10, active compounds read low 0.998 | locus YGR135W, strain pre9, active compounds read low 1.03 | locus YGR229C, strain SMI1, active compounds read low 0.96 | locus YGR252W, strain gcn5, active compounds read low 0.996 | locus YHR013C, strain ard1, active compounds read low 0.95 | locus YHR027C, strain rpn1, active compounds read low 0.952 | locus YHR030C, strain SLT2, active compounds read low 1.01 and 0.98 | locus YHR079C, strain IRE1 (second series), active compounds read low 1.01 | locus YHR079C, strain IRE1, active compounds read low 0.998 | locus YHR094C, strain hxt1, active compounds read low 1.01 | locus YHR129C, strain ARP1, active compounds read low 1.01 | locus YHR142W, strain chs7, active compounds read low 0.928 | locus YHR200W, strain rpn10, active compounds read low 1.01 | locus YIL066C, strain RNR3, active compounds read low 1.02 | locus YIL073C, strain SPO22, active compounds read low 1.1 | locus YIL125W, strain kgd1, active compounds read low 1.02 | locus YIR030C, strain dcg1, active compounds read low 1.01 | locus YJL092W, strain hpr5, active compounds read low 0.979 | locus YJL095W, strain BCK1 (second series), active compounds read low 0.972 | locus YJL095W, strain BCK1, active compounds read low 0.997 and 0.978 | locus YJL115W, strain asf1, active compounds read low 0.954 | locus YJL129C, strain trk1, active compounds read low 0.986 | locus YJL134W, strain LCB3, active compounds read low 1.01 | locus YJL154C, strain vps35, active compounds read low 0.95 | locus YJL164C, strain tpk1, active compounds read low 0.981 | locus YJL166W, strain qcr8, active compounds read low 0.931 | locus YJL168C, strain set2, active compounds read low 1.01 | locus YJL187C, strain SWE1 (second series), active compounds read low 0.999 | locus YJL187C, strain SWE1, active compounds read low 0.974 | locus YJR043C, strain POL32, active compounds read low 1.01

— PubChem BioAssay AID1159580 (chemical genetic matrix, 2015)
